CYP2C19 inh: blockers of cytochrome P450 2C19 activity – biochemical, luminescence, ADME assay, primary screen; actives 21% (n = 96,000); P33261; inhibition, % at 5 µM; AID 778, 2007; CYP2C19 Supersomes, luciferin-H EGE luminescence, 30 min;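 active = CYP2C19 inhibition above a set limit at 5 µM in the primary screen, cut at about 50% in these data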;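 note: plate controls were negative control wells for no effect and 2.5 mM tranylcypromine positive control for full effect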
CYP2C9 inh: blockers of cytochrome P450 2C9 activity – biochemical, luminescence, ADME assay, primary screen | CYP2C9 Supersomes, luciferin-H conversion | actives 20% (n = 96,000) | inhibition, % at 5 µM;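 active = blocking of liver enzyme CYP2C9 beyond about 50% at 5 µM, limit read from the data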
Target sequence (P11712 whole entry, looked up): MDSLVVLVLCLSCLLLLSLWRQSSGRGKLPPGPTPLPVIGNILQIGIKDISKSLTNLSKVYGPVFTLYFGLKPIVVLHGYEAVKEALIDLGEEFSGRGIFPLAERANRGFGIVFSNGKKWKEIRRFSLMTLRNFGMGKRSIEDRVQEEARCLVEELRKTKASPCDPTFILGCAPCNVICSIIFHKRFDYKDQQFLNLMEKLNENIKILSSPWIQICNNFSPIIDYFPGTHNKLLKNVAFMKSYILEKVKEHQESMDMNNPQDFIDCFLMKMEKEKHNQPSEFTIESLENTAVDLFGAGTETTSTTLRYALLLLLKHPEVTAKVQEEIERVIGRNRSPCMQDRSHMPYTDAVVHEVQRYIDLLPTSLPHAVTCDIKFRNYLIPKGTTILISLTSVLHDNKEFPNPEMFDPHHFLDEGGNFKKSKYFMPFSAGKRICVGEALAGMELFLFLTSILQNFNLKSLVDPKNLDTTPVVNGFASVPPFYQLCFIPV
CYP2C19 activ: human CYP2C19 activators, primary screen, biochemical, luminescence; Cytochrome P450 2C19 (Homo sapiens), P33261; recombinant CYP2C19, luciferin-H EGE luminescence; active compounds read high; 0 = fully inhibited enzyme, 1 = untreated enzyme; activation factor at 5 µM; 96,000 tested, under 10 active; AID 1025, 2008;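 active = activation factor of at least 2 at 5 µM in the primary screen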;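 note: 0 = wells with 2.5 mM tranylcypromine and 1 = vehicle-only wells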
Pyk2 oligo antag: antagonists of Pyk2 self-association, primary screen, Q293 cells, FERM NanoBiT luminescence, HTS | AID 1347419, 2020 | actives 0.83% (n = 99,000) | active compounds read low | z-score (the deposit names both 25 µM and 10 µM) | Protein-tyrosine kinase 2-beta (Homo sapiens), Q14289;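 active = Z-score of -3 or lower, scaled per plate to the spread of control and sample wells; inactive = z-score above -3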;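 note: negative z-score means lost luminescence so less FERM oligomerization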
CYP2C9 activ: human CYP2C9 activators, primary screen, biochemical, luminescence | recombinant CYP2C9, luciferin-H conversion; active compounds read high; factor 1 = untreated enzyme, 0 = blocked | actives 1.4% (n = 96,000) | activation factor at 5 µM | Cytochrome P450 2C9 (Homo sapiens), P11712;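 active = activation factor of 2 or more for CYP2C9 at a 5 µM dose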;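 note: 0 = sulfaphenazole-blocked wells and 1 = vehicle-only wells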
The depositor's hits bear a star; / = no result given. Rows were chosen to be rich in hits. Some 28% of all compounds tested hit in one or more screens of this group.

SMILES	CYP2C19 inh	CYP2C9 inh	CYP2C19 activ	Pyk2 oligo antag	CYP2C9 activ
c1nc(N2CCOCC2)c2c3c(sc2n1)CCCC3	65*	24	0.4	-1.5	0.8
CCC(C(=O)Nc1nnc(-c2ccco2)s1)c1ccccc1 (stereo not drawn)	25	55*	0.8	0.38	0.4
Nn1c(SCC(=O)Nc2cccc(F)c2)nnc1C1CCCCC1	54*	53*	0.5	0.81	0.5
S=c1[nH]nc(-c2ccncc2)n1Cc1ccco1	33	61*	0.7	0.11	0.4
O=C(NCc1ccccn1)C1CC(c2ccc(F)cc2)=NO1 (stereo not drawn)	20	0	0.8	-0.15	1
COc1nc(C)nc2c1sc(=S)n2C	15	13	0.8	-0.43	0.9
COc1ccc(CCN2C(=NC(=O)CC(C)C)SC3CS(=O)(=O)CC32)cc1 (stereo not drawn)	82*	56*	0.2	-0.37	0.4
CN1C(=O)c2ccccc2Sc2ccc(NC(=O)NC3CC3)cc21	-5	31	1	-1.1	0.7
CCC/C(O)=N\S(=O)(=O)c1ccc(N=NN(C)C)cc1	/	/	/	0.18	/
Cn1c(CC(=O)Nc2ccccc2)nnc1SCCOc1ccccc1	13	10	0.9	0.67	0.9
COc1ccc(/C=N/OCC(=O)Nc2nc3ccccc3s2)cc1	/	/	/	0.37	/
COc1nnc(-c2ccc(N3CCCCC3)c(NC(C)=O)c2)c2ccccc12	54*	66*	0.5	-1.1	0.3
CCOc1ccc(Br)cc1/C=N/O	8	3	0.9	0.12	1
COc1ccccc1N1CCN(CC(=O)NCC2CCCO2)CC1 (stereo not drawn)	/	/	/	0.3	/
Cc1ccc(C(C)C)c(OCCN)c1	9	23	0.9	0.7	0.8
CC(=O)N1CCN(CCN=CC2=C(O)CC(c3ccc(Cl)cc3)CC2=O)CC1 (stereo not drawn)	12	15	0.9	0.62	0.9
Cc1ccc(S(=O)(=O)NC(CC(=O)N2CCOCC2)c2ccco2)cc1 (stereo not drawn)	43	-14	0.6	0.86	1.1
Cc1cccc2cc(CN(Cc3ccco3)C(=O)c3ccncc3)c(=O)[nH]c12	98*	94*	0	0.76	0.1
Cc1ccc(CNc2ncnc3cc(Cl)ccc23)o1	67*	54*	0.3	1.1	0.5
S=c1[nH]nc(COc2ccc(Cl)cc2)o1	-11	14	1.1	1.4	0.9
CC(=O)N1CCc2cc(S(=O)(=O)NC(CC(C)C)C(=O)Nc3cc(C(=O)O)ccc3C)ccc21 (stereo not drawn)	-11	-14	1.1	0.59	1.1
COc1c(Cl)cc(C(=O)Nc2ccccc2-c2ccccc2)cc1Cl	32	43	0.7	-0.87	0.6
CC(C)C1N=C2c3ccccc3N=C(SCC#N)N2C1=O (stereo not drawn)	-2	-4	1	-0.29	1
CN(C)c1nc(Cl)nc(NCCOc2ccccc2)n1	/	/	/	0.78	/
CCOc1ccc2nc(NC3=NC(C)(C)C=C(C)N3)nc(C)c2c1	49	72*	0.5	-0.37	0.3
SMILES	CYP2C19 inh	CYP2C9 inh	CYP2C19 activ	Pyk2 oligo antag	CYP2C9 activ
COc1cccc(NC(=O)CCCn2c(=O)[nH]c3ccccc3c2=O)c1	25	72*	0.8	-0.06	0.3
CCOc1cccc(C(=O)NC2CCCCC2)c1	68*	-30	0.3	0.37	1.3
COc1ccc(N(C)C(=O)CCS(=O)(=O)c2cccc3nonc23)cc1	24	-9	0.8	1.1	1.1
COc1ccc(CCNC(=O)CSc2nc3ccccc3o2)cc1	92*	99*	0.1	0.75	0
CCOC(=O)C(Sc1nnc(-c2ccncc2)o1)C(C)=O (stereo not drawn)	/	/	/	0.35	/
COc1cc(C)c(C(C)C)cc1S(=O)(=O)NCCCn1ccnc1	100*	99*	0	0.25	0
COC(=O)c1ccc(NS(=O)(=O)c2cccc3cccnc23)cc1	-5	8	1.1	-0.5	0.9
COc1ccc(NC(=O)C2OC3OC(C)(C)OC3C3OC(C)(C)OC23)cc1 (stereo not drawn)	-6	28	1.1	-0.28	0.7
COc1ccccc1C1C2C(=O)N(c3ccccc3)C(=O)C2ON1c1ccccc1 (stereo not drawn)	77*	86*	0.2	1.3	0.1

Screens from PubChem.
